Reference: article PMC7862700, “An all-to-all approach to the identification of sequence-specific readers for epigenetic DNA modifications on cytosine”

How the values were obtained:
Experiment in all cases: DAPPL (digital affinity profiling via proximity ligation, sequencing); 10 mM Tris-HCl pH 7.5, 50 mM NaCl, 1 mM DTT, 4% glycerol, room temperature, 30 min; GST-TFs on glutathione beads, 16-mer random dsDNA library, 0.1% formaldehyde crosslink after washing; high values mean tight binding
FEV = molecular target: T1, FEV (Homo sapiens, UniProt Q99581 1-238); settings: protein: recombinant; tags: N-terminal GST; dsDNA, one strand shown
T1 sequence: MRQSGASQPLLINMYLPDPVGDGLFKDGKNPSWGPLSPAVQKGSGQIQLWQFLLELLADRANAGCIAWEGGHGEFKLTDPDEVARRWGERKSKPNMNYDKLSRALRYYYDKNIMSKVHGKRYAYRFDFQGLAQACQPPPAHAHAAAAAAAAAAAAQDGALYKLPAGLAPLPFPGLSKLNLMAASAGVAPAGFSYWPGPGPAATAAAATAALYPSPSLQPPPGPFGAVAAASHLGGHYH
How it was run: (§1)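 The binding signal reported is, for every hexamer, its read frequency for a factor over its read frequency for the tag-only sample. Reads came from pools of yeast-expressed, GST-fused human transcription factors on glutathione beads, barcoded with DNA and mixed with that sample, which were incubated with 200 nmole of a random double-stranded 16-mer DNA library in Tris/NaCl/DTT/glycerol buffer at room temperature for 30 min. After washing, the pools were crosslinked with 0.1% formaldehyde, proximity-ligated with BsaI/T4 ligase for 1 h at 37 °C, PCR-amplified and sequenced on an Illumina NextSeq500.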

ETV5 = ETV5 (Homo sapiens, UniProt P41161 1-510); settings: protein: recombinant; tags: N-terminal GST; dsDNA, one strand shown
Sequence of ETV5 (P41161 whole entry): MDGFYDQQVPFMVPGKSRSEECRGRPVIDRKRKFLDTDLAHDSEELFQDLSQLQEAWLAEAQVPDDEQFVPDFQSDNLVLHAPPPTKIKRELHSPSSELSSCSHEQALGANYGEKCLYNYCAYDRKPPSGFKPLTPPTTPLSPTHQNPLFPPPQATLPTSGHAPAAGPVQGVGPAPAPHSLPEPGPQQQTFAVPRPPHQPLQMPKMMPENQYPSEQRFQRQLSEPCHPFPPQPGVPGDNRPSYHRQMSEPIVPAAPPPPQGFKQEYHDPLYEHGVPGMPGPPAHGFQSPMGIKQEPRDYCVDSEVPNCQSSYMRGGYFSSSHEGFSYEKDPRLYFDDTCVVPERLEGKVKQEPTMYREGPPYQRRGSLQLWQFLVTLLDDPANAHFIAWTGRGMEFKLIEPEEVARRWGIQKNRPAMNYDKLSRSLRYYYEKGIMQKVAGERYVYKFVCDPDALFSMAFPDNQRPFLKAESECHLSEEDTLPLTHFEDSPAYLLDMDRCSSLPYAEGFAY
How it was run: as §1

HSF1 = HSF1 (Homo sapiens, UniProt Q00613 1-529); settings: protein: recombinant; tags: N-terminal GST; chain copies: 3; dsDNA, one strand shown
Sequence of HSF1 (Q00613 whole entry): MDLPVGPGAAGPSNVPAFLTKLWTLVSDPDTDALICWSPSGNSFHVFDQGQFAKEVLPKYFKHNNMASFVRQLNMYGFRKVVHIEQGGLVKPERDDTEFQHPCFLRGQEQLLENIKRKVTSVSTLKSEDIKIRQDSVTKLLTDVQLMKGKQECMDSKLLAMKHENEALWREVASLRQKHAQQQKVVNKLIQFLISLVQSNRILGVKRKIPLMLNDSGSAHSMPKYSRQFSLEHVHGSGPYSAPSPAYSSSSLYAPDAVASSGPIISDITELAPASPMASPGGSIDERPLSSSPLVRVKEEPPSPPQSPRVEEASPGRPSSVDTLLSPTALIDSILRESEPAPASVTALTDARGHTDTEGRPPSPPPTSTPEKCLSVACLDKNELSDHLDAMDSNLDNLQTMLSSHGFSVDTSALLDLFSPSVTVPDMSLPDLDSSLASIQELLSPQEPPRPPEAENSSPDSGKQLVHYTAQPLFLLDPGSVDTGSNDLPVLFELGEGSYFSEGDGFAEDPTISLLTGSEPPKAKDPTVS
How it was run: as §1

SPIC = molecular target: T2, SPIC (Homo sapiens, UniProt Q8N5J4 1-248); settings: protein: recombinant; tags: N-terminal GST; dsDNA, one strand shown
T2 sequence: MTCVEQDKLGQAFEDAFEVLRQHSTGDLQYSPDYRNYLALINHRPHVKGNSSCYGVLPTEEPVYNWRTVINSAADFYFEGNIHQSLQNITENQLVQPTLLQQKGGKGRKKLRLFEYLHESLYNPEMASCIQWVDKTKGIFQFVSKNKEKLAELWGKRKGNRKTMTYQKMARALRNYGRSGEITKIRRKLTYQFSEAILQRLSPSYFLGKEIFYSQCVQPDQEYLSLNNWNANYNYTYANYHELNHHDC
How it was run: as §1

ELF4 = ELF4 (Homo sapiens, UniProt Q99607 1-663); settings: protein: recombinant; tags: N-terminal GST; dsDNA, one strand shown
Sequence of ELF4 (Q99607 whole entry): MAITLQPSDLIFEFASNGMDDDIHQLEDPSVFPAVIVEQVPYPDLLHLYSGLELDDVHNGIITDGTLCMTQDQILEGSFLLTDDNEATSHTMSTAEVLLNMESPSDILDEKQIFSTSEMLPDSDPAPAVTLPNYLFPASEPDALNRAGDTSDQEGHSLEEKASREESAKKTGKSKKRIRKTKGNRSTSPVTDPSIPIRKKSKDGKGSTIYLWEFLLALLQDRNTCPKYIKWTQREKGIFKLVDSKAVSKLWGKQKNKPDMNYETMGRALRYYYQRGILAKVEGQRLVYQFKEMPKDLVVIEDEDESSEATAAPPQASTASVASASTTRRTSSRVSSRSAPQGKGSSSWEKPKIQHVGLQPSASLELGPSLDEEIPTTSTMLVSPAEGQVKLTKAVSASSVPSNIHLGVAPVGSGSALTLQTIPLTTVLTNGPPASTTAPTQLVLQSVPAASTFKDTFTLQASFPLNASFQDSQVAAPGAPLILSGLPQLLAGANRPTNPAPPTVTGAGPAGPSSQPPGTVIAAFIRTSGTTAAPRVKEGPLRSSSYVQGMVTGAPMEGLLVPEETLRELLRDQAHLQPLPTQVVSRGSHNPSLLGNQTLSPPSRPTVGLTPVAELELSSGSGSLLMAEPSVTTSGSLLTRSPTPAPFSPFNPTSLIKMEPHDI
How it was run: as §1

ELK4 = molecular target: T3, ELK4 (Homo sapiens, UniProt P28324-2 1-405); settings: protein: recombinant; tags: N-terminal GST; dsDNA, one strand shown
T3 sequence: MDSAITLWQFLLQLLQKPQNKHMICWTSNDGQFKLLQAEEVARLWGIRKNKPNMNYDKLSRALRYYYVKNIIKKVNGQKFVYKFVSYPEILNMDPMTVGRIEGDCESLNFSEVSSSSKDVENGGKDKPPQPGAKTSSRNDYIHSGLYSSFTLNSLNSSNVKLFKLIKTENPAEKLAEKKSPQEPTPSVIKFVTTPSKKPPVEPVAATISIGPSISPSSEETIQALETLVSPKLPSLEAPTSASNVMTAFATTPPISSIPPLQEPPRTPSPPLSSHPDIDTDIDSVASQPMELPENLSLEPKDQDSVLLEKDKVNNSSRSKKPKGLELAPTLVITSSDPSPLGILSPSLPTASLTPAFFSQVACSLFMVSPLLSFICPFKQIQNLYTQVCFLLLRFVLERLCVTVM
How it was run: as §1

ETV2 = molecular target: T4, ETV2 (Homo sapiens, UniProt O00321 1-342); settings: protein: recombinant; tags: N-terminal GST; dsDNA, one strand shown
T4 sequence: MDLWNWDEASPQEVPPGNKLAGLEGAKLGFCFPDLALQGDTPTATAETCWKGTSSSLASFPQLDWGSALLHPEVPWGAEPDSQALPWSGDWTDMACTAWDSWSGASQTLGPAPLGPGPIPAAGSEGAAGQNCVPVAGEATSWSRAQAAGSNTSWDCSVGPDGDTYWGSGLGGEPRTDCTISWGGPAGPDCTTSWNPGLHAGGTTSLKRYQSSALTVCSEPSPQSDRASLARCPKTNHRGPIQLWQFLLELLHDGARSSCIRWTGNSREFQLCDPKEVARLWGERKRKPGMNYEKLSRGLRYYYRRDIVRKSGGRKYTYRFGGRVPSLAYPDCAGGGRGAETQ
How it was run: as §1

ELF3 = molecular target: T5, ELF3 (Homo sapiens, UniProt P78545 1-371); settings: protein: recombinant; tags: N-terminal GST; dsDNA, one strand shown
T5 sequence: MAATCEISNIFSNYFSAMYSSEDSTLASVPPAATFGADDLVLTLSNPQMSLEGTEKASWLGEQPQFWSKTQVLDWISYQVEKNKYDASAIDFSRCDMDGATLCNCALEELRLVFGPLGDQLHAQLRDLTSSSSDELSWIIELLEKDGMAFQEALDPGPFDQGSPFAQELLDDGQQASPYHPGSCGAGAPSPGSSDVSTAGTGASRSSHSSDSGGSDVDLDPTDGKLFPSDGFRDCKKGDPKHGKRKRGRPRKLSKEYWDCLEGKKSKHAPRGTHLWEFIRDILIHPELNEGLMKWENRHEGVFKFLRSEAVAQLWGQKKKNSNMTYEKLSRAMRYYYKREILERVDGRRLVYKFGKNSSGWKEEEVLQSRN
How it was run: as §1

CRX = CRX (Homo sapiens, UniProt O43186 1-299); settings: protein: recombinant; tags: N-terminal GST; dsDNA, one strand shown
Sequence of CRX (O43186 whole entry): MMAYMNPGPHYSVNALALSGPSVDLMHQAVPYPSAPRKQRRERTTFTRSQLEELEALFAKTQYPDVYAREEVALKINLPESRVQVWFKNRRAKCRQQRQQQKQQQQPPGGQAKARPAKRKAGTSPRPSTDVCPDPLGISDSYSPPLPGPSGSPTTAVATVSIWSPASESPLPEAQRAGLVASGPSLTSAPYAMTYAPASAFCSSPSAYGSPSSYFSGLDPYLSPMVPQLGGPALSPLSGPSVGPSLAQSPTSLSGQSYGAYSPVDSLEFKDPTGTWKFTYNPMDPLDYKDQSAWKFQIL
How it was run: as §1

ETV1 = ETV1 (Homo sapiens, UniProt P50549 1-477); settings: protein: recombinant; tags: N-terminal GST; dsDNA, one strand shown
Sequence of ETV1 (P50549 whole entry): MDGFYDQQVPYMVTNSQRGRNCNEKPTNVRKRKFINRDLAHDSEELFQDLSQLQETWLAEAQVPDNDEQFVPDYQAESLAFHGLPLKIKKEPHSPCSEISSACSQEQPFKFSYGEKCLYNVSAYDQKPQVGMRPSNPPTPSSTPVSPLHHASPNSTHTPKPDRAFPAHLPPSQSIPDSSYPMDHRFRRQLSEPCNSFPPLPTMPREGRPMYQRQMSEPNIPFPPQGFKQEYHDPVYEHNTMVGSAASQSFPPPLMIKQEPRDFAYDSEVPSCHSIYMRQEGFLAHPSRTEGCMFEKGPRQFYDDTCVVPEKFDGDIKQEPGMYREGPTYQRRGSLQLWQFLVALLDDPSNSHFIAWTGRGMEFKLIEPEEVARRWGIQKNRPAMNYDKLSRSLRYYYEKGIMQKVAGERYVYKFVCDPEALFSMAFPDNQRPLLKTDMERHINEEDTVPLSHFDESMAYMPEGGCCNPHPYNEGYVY
How it was run: as §1

ERF = molecular target: T6, ERF (Homo sapiens, UniProt P50548 1-548); settings: protein: recombinant; tags: N-terminal GST; dsDNA, one strand shown
T6 sequence: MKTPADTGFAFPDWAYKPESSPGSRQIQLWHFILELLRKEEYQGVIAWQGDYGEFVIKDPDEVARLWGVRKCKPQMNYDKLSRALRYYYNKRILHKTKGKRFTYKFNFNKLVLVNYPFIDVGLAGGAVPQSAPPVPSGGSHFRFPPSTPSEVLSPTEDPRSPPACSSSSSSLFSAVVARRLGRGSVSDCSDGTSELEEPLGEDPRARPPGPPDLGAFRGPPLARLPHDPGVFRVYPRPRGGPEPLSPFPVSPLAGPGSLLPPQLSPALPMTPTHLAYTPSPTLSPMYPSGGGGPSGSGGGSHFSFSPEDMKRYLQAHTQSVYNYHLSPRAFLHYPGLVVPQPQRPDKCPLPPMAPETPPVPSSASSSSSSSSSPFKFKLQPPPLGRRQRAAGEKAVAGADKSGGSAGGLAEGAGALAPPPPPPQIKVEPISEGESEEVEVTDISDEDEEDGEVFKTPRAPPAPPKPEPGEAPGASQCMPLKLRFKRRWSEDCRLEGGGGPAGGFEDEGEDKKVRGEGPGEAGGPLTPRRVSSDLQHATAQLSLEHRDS
How it was run: as §1

ETV3L = molecular target: T7, ETV3L (Homo sapiens, UniProt Q6ZN32 1-361); settings: protein: recombinant; tags: N-terminal GST; dsDNA, one strand shown
T7 sequence: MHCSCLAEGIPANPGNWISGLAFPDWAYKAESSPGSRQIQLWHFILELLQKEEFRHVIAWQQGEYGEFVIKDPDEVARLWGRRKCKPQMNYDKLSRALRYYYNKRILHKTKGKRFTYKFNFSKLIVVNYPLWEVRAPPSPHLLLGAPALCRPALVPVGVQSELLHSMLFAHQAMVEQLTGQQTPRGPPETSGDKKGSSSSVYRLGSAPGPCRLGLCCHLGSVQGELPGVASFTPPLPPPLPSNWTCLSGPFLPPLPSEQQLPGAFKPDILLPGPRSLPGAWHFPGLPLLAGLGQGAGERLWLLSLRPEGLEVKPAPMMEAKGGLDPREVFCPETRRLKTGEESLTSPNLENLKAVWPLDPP
How it was run: as §1

ETS2 = molecular target: T8, ETS2 (Homo sapiens, UniProt P15036 1-469); settings: protein: recombinant; tags: N-terminal GST; dsDNA, one strand shown
T8 sequence: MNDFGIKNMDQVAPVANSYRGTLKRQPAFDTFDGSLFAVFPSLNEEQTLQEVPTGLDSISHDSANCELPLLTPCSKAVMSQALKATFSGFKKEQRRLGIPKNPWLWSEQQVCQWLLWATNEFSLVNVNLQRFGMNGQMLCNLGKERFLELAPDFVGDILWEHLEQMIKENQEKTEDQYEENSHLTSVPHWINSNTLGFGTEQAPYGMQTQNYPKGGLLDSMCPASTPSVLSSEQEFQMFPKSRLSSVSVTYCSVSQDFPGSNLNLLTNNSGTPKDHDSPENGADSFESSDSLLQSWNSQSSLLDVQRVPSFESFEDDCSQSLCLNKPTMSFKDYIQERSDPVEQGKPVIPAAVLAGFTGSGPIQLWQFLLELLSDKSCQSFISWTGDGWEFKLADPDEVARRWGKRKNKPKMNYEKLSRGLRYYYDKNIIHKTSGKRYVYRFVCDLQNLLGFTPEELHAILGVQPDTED
How it was run: as §1

SPDEF = molecular target: T9, SPDEF (Homo sapiens, UniProt O95238 1-335); settings: protein: recombinant; tags: N-terminal GST; dsDNA, one strand shown
T9 sequence: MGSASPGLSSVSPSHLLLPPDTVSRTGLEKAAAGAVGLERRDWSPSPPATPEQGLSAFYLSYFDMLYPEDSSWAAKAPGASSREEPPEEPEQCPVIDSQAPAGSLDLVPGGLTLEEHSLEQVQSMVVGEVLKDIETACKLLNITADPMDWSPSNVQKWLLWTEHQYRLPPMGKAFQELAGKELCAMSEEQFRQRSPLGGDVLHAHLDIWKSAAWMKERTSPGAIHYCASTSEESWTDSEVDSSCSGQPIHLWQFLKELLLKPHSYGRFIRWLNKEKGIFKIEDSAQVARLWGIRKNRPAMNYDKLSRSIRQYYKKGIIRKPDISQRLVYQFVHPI
How it was run: as §1

ETV7 = molecular target: T10, ETV7 (Homo sapiens, UniProt Q9Y603 1-341); settings: protein: recombinant; tags: N-terminal GST; dsDNA, one strand shown
T10 sequence: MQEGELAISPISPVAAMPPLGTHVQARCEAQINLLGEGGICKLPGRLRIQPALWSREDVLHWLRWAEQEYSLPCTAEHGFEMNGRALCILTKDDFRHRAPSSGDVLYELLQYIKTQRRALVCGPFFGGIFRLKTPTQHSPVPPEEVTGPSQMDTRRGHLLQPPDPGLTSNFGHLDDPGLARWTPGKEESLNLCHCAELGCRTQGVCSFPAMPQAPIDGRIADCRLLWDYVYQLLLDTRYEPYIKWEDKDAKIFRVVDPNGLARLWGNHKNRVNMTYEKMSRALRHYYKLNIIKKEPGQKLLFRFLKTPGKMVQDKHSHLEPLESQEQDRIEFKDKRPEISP
How it was run: as §1

ELF5 = molecular target: T11, ELF5 (Homo sapiens, UniProt Q9UKW6-2 1-255); settings: protein: recombinant; tags: N-terminal GST; dsDNA, one strand shown
T11 sequence: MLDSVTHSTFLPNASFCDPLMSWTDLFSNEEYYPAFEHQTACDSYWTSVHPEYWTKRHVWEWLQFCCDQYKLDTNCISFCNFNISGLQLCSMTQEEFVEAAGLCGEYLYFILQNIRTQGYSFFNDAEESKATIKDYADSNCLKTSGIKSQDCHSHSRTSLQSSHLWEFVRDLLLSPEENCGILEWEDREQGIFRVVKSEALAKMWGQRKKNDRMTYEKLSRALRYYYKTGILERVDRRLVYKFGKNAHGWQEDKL
How it was run: as §1

ETV3 = molecular target: T12, ETV3 (Homo sapiens, UniProt P41162-2 1-143); settings: protein: recombinant; tags: N-terminal GST; dsDNA, one strand shown
T12 sequence: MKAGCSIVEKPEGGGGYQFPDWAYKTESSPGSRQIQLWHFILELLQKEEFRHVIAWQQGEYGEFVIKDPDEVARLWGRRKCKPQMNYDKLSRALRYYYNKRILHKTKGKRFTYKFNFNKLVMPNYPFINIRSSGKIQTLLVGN
How it was run: as §1

ETV6 = ETV6 (Homo sapiens, UniProt P41212 1-452); settings: protein: recombinant; tags: N-terminal GST; dsDNA, one strand shown
Sequence of ETV6 (P41212 whole entry): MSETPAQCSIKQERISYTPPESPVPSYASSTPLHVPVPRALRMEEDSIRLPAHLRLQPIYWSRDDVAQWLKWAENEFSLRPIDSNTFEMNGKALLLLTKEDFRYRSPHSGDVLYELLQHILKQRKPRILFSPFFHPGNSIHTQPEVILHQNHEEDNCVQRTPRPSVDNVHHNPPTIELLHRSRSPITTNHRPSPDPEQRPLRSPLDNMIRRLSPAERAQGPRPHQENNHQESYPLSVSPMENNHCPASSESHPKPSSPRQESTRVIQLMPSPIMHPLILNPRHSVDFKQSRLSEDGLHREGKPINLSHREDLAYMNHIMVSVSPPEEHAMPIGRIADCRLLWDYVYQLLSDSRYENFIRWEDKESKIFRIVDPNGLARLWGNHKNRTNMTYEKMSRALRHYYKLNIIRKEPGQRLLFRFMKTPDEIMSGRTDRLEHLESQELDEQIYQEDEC
How it was run: as §1

ATTTAA
binding signal (FEV): 1.14 fold enrichment (6-mer frequency, TF over GST control)
binding signal (ETV5): 1.24 fold enrichment (6-mer frequency, TF over GST control)
binding signal (HSF1): 1.62 fold enrichment (6-mer frequency, TF over GST control)
binding signal (SPIC): 1.22 fold enrichment (6-mer frequency, TF over GST control)
binding signal (ELF4): 1.13 fold enrichment (6-mer frequency, TF over GST control)
binding signal (ELK4): 1.18 fold enrichment (6-mer frequency, TF over GST control)
binding signal (ETV2): 1.17 fold enrichment (6-mer frequency, TF over GST control)
binding signal (ELF3): 1.11 fold enrichment (6-mer frequency, TF over GST control)
binding signal (CRX): 2.38 fold enrichment (6-mer frequency, TF over GST control)
binding signal (ETV1): 1.14 fold enrichment (6-mer frequency, TF over GST control)
binding signal (ERF): 1.21 fold enrichment (6-mer frequency, TF over GST control)
binding signal (ETV3L): 1.19 fold enrichment (6-mer frequency, TF over GST control)
binding signal (ETS2): 1.28 fold enrichment (6-mer frequency, TF over GST control)
binding signal (SPDEF): 1.24 fold enrichment (6-mer frequency, TF over GST control)
binding signal (ETV7): 1.27 fold enrichment (6-mer frequency, TF over GST control)
binding signal (ELF5): 1.1 fold enrichment (6-mer frequency, TF over GST control)
binding signal (ETV3): 1.13 fold enrichment (6-mer frequency, TF over GST control)
binding signal (ETV6): 1.21 fold enrichment (6-mer frequency, TF over GST control)
